Several values for one entry are separate records, joined by “and”; a condition that tells them apart may be missing. Equal entries are not always repeated. Inconclusive results are not listed. Activity calls are given as the source filed them. Unless noted, the rule behind the calls is not given here.

Assay [1] in a line: qHTS profiling for inhibitors of Plasmodium falciparum (3D7) proliferation (AID 743322).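 Note: infected erythrocytes exposed to compound for 72 h before lysis; 100% = DMSO vehicle wells and 0% = 0.29 µM artemisinin.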 The note with it: P. falciparum 3D7 proliferation; at 28.7 µM (top of the series) unless noted. The procedure, abridged: (§1)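 Erythrocytes infected with P. falciparum (0.3% parasitemia, 2.5% hematocrit) incubated with compounds 72 h at 37 C, 5% CO2. Lysis with saponin/Triton buffer containing SYBR Green I, overnight at room temperature in the dark; DNA fluorescence (485/535 nm) normalised to 0.29 uM artemisinin and DMSO.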
For orientation: In qHTS, concentration-response curves come from the screen itself.

Assay [2] is described as follows: qHTS profiling for inhibitors of Plasmodium falciparum (DD2) proliferation (AID 743323). The conditions noted are these: lower = more inhibition; at 28.7 µM (top of the series) unless noted. An outline of the steps: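 P. falciparum Dd2-infected erythrocytes (0.3% parasitemia, 2.5% hematocrit) exposed 72 h at 37 C, 5% CO2. Lysis with SYBR Green, overnight at room temperature, fluorescence 485/535 nm; normalized to 0.29 uM artemisinin and DMSO.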

A short description of assay [3]: qHTS profiling for inhibitors of Plasmodium falciparum (HB3) proliferation (AID 743324; active = well fitted curve in the direction sought with a large enough effect; an effect the other way counts as inactive or inconclusive;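 note: 100% = DMSO vehicle wells and 0% = artemisinin-treated control wells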). The conditions noted are these: Plasmodium falciparum HB3 blood-stage proliferation; at 28.7 µM (top of the series) unless noted. An outline of the steps:
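P. falciparum HB3 grown in erythrocytes (0.3% parasitemia, 2.5% hematocrit final) with compound for 72 h at 37 C, 5% CO2. Parasite DNA detected by SYBR Green after saponin/triton lysis overnight; normalized to 0.29 uM artemisinin and DMSO.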

Assay [4] is described as follows: qHTS profiling of the MIPE4 collection as inhibitors of Plasmodium falciparum (3D7) proliferation (AID 743344).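 Note: scaled between DMSO vehicle wells and 0.29 µM artemisinin as full inhibition.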 The note with it: P. falciparum 3D7 in erythrocytes, SYBR Green DNA fluorescence, 72 h; at 28.5 µM (top of the series) unless noted. An outline of the steps:
as §1

Assay [5] can be described thus: qHTS profiling of the MIPE4 collection as inhibitors of Plasmodium falciparum (DD2) proliferation (AID 743345). The conditions noted are these: P. falciparum Dd2 in erythrocytes, SYBR Green DNA, 72 h; at 28.5 µM (top of the series) unless noted. The procedure, abridged:
as §1

Assay [6] in a line: qHTS profiling of the MIPE4 collection as inhibitors of Plasmodium falciparum (DD2) proliferation (Rep 2) (AID 743346). The conditions noted are these: P. falciparum Dd2 in erythrocytes, SYBR Green DNA, 72 h; at 28.5 µM (top of the series) unless noted. The procedure, abridged:
as §1

Assay [7] can be described thus: qHTS profiling of the MIPE4 collection as inhibitors of Plasmodium falciparum (HB3) proliferation (AID 743347).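 Note: plate controls were DMSO vehicle wells for no effect and artemisinin wells for full effect.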 The conditions noted are these: P. falciparum HB3 in erythrocytes, SYBR Green DNA, 72 h; at 28.5 µM (top of the series) unless noted. An outline of the steps:
as §1

A short description of assay [8]: High-throughput drug toxicity screening in the BPDCN cell line Gen2.2 (AID 1224824).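 Note: cells exposed to compounds for 48 h before reading.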 The note with it: Gen2.2 BPDCN cells; at 45.8 µM (top of the series) unless noted. An outline of the steps: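 Seed 500 exponentially growing Gen2.2 cells/well; add compounds by pin tool; incubate 48 h, 37 °C, 5% CO2; add CellTiter-Glo, 15 min RT; read luminescence. % activity vs DMSO (100%) and bortezomib (0%).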

Assay [9] in a line: High-throughput drug toxicity screening in the BPDCN cell line Cal-1 (AID 1224825). The note with it: Cal-1 BPDCN cell viability, qHTS; at 45.8 µM (top of the series) unless noted. The procedure, abridged: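 500 Cal-1 cells/well, RPMI + glutamine + 10% FBS (phenol red-free); cpd added by pin tool; 48 h, 37C, 5% CO2; CTG 15 min RT, lumi read. Normalised: DMSO 100%, bortezomib 9.2 uM 0%.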

Assay [10] in a line: qHTS assay for measurement of the activity of small molecule inhibitors on Zika virus induced Caspase-3 activity in human iPSC derived neural progenitor cells (hNPCs) (AID 1224857; active = well fitted curve in the direction sought with a large enough effect; an effect the other way counts as inactive or inconclusive; note: nearly all actives have a fitted effect of over 65% in size; note: potency is the fitted concentration of half-maximal effect). An outline of the steps: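 After overnight (16–20 h) culture at 350 cells/well, hNPCs get compound, then ZIKV 2 FFU/cell one hour later. Six hours on, Caspase-Glo 3/7 is added and luminescence measured.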

The nature of assay [11]: qHTS assay for measurement of the activity of small molecule inhibitors on Zika virus induced Caspase-3 activity in human astrocytoma cells (AID 1224859; active = well fitted curve in the direction sought with a large enough effect; an effect the other way counts as inactive or inconclusive;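 note: plate controls were ZIKV-infected untreated cells for no effect and uninfected cells for full effect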). An outline of the steps: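 Inhibition of Zika-induced caspase-3/7 activity: SNB-19 cells, 1 h compound pretreatment, ZIKV 2 FFU/cell for 6 h at 37 C, Caspase-Glo luminescence read-out.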
Assay [12] is described as follows: qHTS Screen of the MIPE 4.0 Collection Against Ewings Sarcoma (RDES) (AID 1259252; active = well fitted curve in the direction sought with a large enough effect; an effect the other way counts as inactive or inconclusive; note: nearly all actives have a fitted effect of over 35% in size; note: potency is the fitted concentration of half-maximal effect). An outline of the steps: (§2)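 CellTiter-Glo luminescence after 48 h compound exposure (titration) gave viability; percent activity used DMSO-treated cells as no inhibition and medium-only wells as full inhibition. Cells grown in RPMI/5% FBS, dosed 4 h post-seeding.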
Assay [13] in a line: qHTS Screen of the MIPE 4.0 Collection Against Ewings Sarcoma (EW8) (AID 1259255; active = well fitted curve in the direction sought with a large enough effect; an effect the other way counts as inactive or inconclusive; note: nearly all actives have a fitted effect of over 35% in size; note: potency is the fitted concentration of half-maximal effect;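 for viability: 100% = DMSO-treated cells and 0% = medium-only wells without cells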). An outline of the steps:
as §2

Assay [14] in a line: qHTS Screen of the MIPE 4.0 Collection Against Ewings Sarcoma (TC71) (AID 1259253; active = well fitted curve in the direction sought with a large enough effect; an effect the other way counts as inactive or inconclusive; note: nearly all actives have a fitted effect of over 40% in size; note: potency is the fitted concentration of half-maximal effect). The procedure, abridged: as §2
A short description of assay [15]: qHTS Screen of the MIPE 4.0 Collection Against Ewings Sarcoma (TC32) (AID 1259256; active = well fitted curve in the direction sought with a large enough effect; an effect the other way counts as inactive or inconclusive; note: nearly all actives have a fitted effect of over 45% in size; note: potency is the fitted concentration of half-maximal effect). An outline of the steps: as §2
Assay [16] is described as follows: Identifying Small Molecule Inhibitors of Pancreatic Cancer Stem Cells (A2780, Spheroid) (AID 1259357; active = well fitted curve in the direction sought with a large enough effect; an effect the other way counts as inactive or inconclusive;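 note: spheroids pre-formed over 14 days in stem cell medium on hydrogel; compound exposure lasted 48 h before the ATP luminescence read; 100% = DMSO treated cells and 0% = wells without cells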). The note with it: Potency: A2780 spheroid viability. The procedure, abridged: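 Spheroids grown 14 days in stem cell media on nonadherent hydrogel before screening; cells attached 4 h, then compound exposure 48 h at 37C, 5% CO2. CellTiter-Glo luminescence normalized to DMSO (no inhibition) and no-cell wells (full inhibition).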

Assay [17] in a line: qHTS assay to identify small molecule inhibitors of chordoma cells - UCH-1 (AID 1259355; active = well fitted curve in the direction sought with a large enough effect; an effect the other way counts as inactive or inconclusive; note: % is set by controls: 0 for no effect and ±100 for the full control effect; nearly all actives have a fitted effect of over 55% in size). An outline of the steps:
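Seed 800 cells per well; incubate overnight at 37 C, 5% CO2. Add test compounds (15 concentrations), then the auranofin–topoisomerase-agent combination. Incubate 48hr, add CellTiter-Glo, wait 30min, read luminescence.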

In [1], `Cc1ccc(NC(=O)c2cccc(C(C)(C)C#N)c2)cc1Nc1ccc2ncn(C)c(=O)c2c1` registered a remaining parasite growth % (stronger effect = lower value) of 34.8%. In addition, the activity, percent of control in assay [2] stood at 49.3%. For the same compound, the remaining proliferation (% of control), lower = more inhibition in [3] was 7.17%. The parasite growth, % of DMSO control in [4] came to 17.3%. The compound also returned a parasite growth remaining, % of DMSO control (lower = more inhibition) in assay [5] of 39.9%. The compound further came in with a parasite growth, % of control (lower = inhibition) in [6] of 51%. Further, in assay [7], the growth, % of control stood at 16.2%. Also, in [8], the cell viability, % of control (lower = more cytotoxic) was found to be 8.79%. In assay [9], this compound came in with a viability (% of control) of 14%. Also, the Potency result in assay [10] and in [11] was “inactive” each time. Besides, the Potency in assay [12] and in assay [13] was 14.8 µM (active) throughout.
`Cc1csc(NC(=O)c2sc3nc4c(c(C(F)(F)F)c3c2N)CCC4)n1`: in [1], the remaining parasite growth % (stronger effect = lower value) was 100%. This compound also came in with a remaining proliferation (% of control), lower = more inhibition in [3] of 87.9%. The compound also displayed a parasite growth, % of DMSO control in assay [4] of 44.6%. For the same compound, the parasite growth remaining, % of DMSO control (lower = more inhibition) in assay [5] came out at 90.9%. The parasite growth, % of control (lower = inhibition) in assay [6] came out at 62.4%. In addition, the growth, % of control in [7] came to 78.3%. Also, in assay [8], the cell viability, % of control (lower = more cytotoxic) amounted to 36.4%. Moreover, the viability (% of control) in [9] was 93.3%. For the same compound, the Potency in assay [10] was 23.5 µM (active); in assay [12] it was 1.48 µM (active); in assay [14], 4.18 µM (active); in assay [13] it was 13.2 µM (active); in assay [15], 6.62 µM (active). For the same compound, the Potency result in [11] and in assay [16] was “inactive” each time.
Turning to `COc1ccc(-c2oc3cc(OC)ccc3c2C(=O)c2ccc(C#N)cc2)cc1`, the remaining parasite growth % (stronger effect = lower value) in assay [1] worked out at 62.8%. In assay [2], the activity, percent of control came to 77%. Also, the remaining proliferation (% of control), lower = more inhibition in assay [3] turned out to be 23.4%. The compound also registered a parasite growth, % of DMSO control in assay [4] of 23.1%. The compound also yielded a parasite growth remaining, % of DMSO control (lower = more inhibition) in [5] of 81.9%. The compound also returned a parasite growth, % of control (lower = inhibition) in assay [6] of 14.8%. This compound displayed a growth, % of control in assay [7] of 16.7%. Further, in [8], the cell viability, % of control (lower = more cytotoxic) was 84.5%. Moreover, the viability (% of control) in [9] worked out at 19.6%. Also, the Potency entry in [10], in assay [11], in [12], in assay [13] and in assay [15] was “inactive” throughout.
In assay [1], `CCCS(=O)(=O)Nc1ccc(F)c(C(=O)c2c[nH]c3ncc(Cl)cc23)c1F` registered a remaining parasite growth % (stronger effect = lower value) of 90.9%. In [2], this compound registered an activity, percent of control of 83.1%. The compound further had a remaining proliferation (% of control), lower = more inhibition in [3] of 55.7%. Further, the parasite growth, % of DMSO control in assay [4] was 51.6%. In addition, the parasite growth remaining, % of DMSO control (lower = more inhibition) in [5] was determined as 77.2%. The parasite growth, % of control (lower = inhibition) in assay [6] is 80.8%. The growth, % of control in assay [7] worked out at 71.8%. For the same compound, the cell viability, % of control (lower = more cytotoxic) in assay [8] came out at 113%. The viability (% of control) in assay [9] was 17.1%. The Potency result in assay [10], in assay [11] and in assay [16] was “inactive” throughout. Besides, the Potency is 14.8 µM (active) in assay [12], 18.7 µM (active) in assay [14] and 16.6 µM (active) in assay [15].
As for `CCOC(=O)C1=C[C@]2(CC)CCCN3CCc4c(n1c1ccccc41)[C@@H]32`, the parasite growth, % of DMSO control in assay [4] was 5.46% and 17.8%. Besides, in assay [5], the parasite growth remaining, % of DMSO control (lower = more inhibition) was 8.67% and 83.7%. Besides, in assay [6], the parasite growth, % of control (lower = inhibition) is 35.2% and 34.2%. In addition, in assay [7], the growth, % of control was 10% and 13.6%. For the same compound, the cell viability, % of control (lower = more cytotoxic) in assay [8] came out at 13.3%. The compound also came in with a viability (% of control) in [9] of 2.19%. Further, the Potency result in [10], in assay [11] and in [17] was “inactive” throughout. The Potency is 23.5 µM (active) in [12], 20.9 µM (active) in assay [14], 18.7 µM (active) in assay [13] and 18.7 µM (active) in assay [15].
Compound `OCCn1cc(-c2cnc3nnn(Cc4ccc5ncccc5c4)c3n2)cn1` showed a remaining parasite growth % (stronger effect = lower value) in assay [1] of 81.8%. Further, the activity, percent of control in [2] is 86.8%. The remaining proliferation (% of control), lower = more inhibition in assay [3] came to 64.7%. This compound also yielded a parasite growth, % of DMSO control in [4] of 56.6%. Further, the parasite growth remaining, % of DMSO control (lower = more inhibition) in assay [5] was 94.4%. This compound came in with a parasite growth, % of control (lower = inhibition) in assay [6] of 56.8%. The compound further had a growth, % of control in assay [7] of 47.5%. Besides, the cell viability, % of control (lower = more cytotoxic) in assay [8] worked out at 140%. In addition, in assay [9], the viability (% of control) was 89.8%. For the same compound, the Potency entry in assay [10], in assay [11], in assay [12], in assay [14], in [13] and in assay [15] was “inactive” in each case.
`Cc1c(CCOc2ccc(C(=O)O)cc2)c2cc(Cl)ccc2n1C(c1ccccc1)c1ccccc1` returned a remaining parasite growth % (stronger effect = lower value) in assay [1] of 84.7%. For the same compound, the activity, percent of control in [2] was determined as 81.3%. The same compound returned a remaining proliferation (% of control), lower = more inhibition in assay [3] of 23.4%. Moreover, the parasite growth, % of DMSO control in assay [4] is 30.6%. The same compound registered a parasite growth remaining, % of DMSO control (lower = more inhibition) in assay [5] of 70.3%. This compound had a parasite growth, % of control (lower = inhibition) in assay [6] of 41.9%. Moreover, in [7], the growth, % of control was 63.5%. In addition, the cell viability, % of control (lower = more cytotoxic) in [8] worked out at 222%. Besides, in assay [9], the viability (% of control) is 96.5%. The Potency entry in [10] and in assay [11] was “inactive” in each case. In addition, the Potency in assay [12] was 18.7 µM (active); in assay [14], 16.6 µM (active); in assay [13], 14.8 µM (active); in [15], 10.5 µM (active).

(Values after PubChem BioAssay (NCATS).)
